According to ChEMBL document CHEMBL2218924, “A broad activity screen in support of a chemogenomic map for kinase signalling research and drug discovery” (Biochem J, 2013):

Tests used:
[1] = biological target: Serine/threonine-protein kinase 33 (Homo sapiens) (UniProt Q9BYT3); conditions: at 1 µM
[2] = biological target: Serine/threonine-protein kinase 33 (Homo sapiens) (UniProt Q9BYT3); conditions: at 10 µM
[3] = biological target: Serine/threonine-protein kinase PLK2 (Homo sapiens) (UniProt Q9NYY3); conditions: at 1 µM
Chain of Serine/threonine-protein kinase PLK2 (Homo sapiens) (Q9NYY3 whole entry, looked up): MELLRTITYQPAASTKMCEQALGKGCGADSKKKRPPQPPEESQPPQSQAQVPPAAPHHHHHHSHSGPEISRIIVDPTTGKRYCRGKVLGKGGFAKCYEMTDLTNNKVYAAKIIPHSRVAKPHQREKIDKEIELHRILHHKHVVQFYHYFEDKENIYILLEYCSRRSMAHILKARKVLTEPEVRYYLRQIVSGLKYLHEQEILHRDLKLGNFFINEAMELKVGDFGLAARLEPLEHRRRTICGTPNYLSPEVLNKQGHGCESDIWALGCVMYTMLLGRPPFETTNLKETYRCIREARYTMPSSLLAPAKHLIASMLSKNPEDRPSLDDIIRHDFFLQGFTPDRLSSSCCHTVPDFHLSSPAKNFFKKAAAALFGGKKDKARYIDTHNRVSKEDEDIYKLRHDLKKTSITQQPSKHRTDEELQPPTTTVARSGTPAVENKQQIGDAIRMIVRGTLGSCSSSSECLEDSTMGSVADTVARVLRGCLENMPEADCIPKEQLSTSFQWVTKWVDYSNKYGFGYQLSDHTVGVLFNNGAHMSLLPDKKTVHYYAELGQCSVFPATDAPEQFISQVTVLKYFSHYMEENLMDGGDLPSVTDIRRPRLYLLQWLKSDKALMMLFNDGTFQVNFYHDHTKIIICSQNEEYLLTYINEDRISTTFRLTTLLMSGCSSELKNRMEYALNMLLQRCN

[4] = biological target: Serine/threonine-protein kinase PLK2 (Homo sapiens) (UniProt Q9NYY3); conditions: at 10 µM
[5] = biological target: Tyrosine-protein kinase SYK (Homo sapiens) (UniProt P43405); conditions: at 1 µM
[6] = biological target: Tyrosine-protein kinase SYK (Homo sapiens) (UniProt P43405); conditions: at 10 µM
[7] = biological target: T1, Mitogen-activated protein kinase kinase kinase 7 (Homo sapiens) (UniProt O43318); conditions: at 1 µM
T1 sequence (whole entry): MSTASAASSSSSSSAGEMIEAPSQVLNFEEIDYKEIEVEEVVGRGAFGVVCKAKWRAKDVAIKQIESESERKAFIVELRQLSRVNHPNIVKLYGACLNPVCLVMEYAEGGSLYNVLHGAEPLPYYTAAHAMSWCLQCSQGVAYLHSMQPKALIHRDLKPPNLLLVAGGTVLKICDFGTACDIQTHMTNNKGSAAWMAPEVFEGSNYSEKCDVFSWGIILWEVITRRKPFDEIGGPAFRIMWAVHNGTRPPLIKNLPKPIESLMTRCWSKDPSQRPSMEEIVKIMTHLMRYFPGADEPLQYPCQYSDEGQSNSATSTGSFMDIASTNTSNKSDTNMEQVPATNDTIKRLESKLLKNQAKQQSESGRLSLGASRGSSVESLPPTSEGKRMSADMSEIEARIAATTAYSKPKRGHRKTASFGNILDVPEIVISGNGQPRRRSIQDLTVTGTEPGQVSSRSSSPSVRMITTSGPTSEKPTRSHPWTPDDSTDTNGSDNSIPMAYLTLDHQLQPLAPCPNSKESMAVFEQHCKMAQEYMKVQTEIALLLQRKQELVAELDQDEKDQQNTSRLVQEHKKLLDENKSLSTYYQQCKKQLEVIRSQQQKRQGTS

[8] = biological target: T1, Mitogen-activated protein kinase kinase kinase 7 (Homo sapiens); conditions: at 10 µM
[9] = biological target: T2, Serine/threonine-protein kinase TAO1 (Homo sapiens) (UniProt Q7L7X3); conditions: at 1 µM
T2 sequence (whole entry): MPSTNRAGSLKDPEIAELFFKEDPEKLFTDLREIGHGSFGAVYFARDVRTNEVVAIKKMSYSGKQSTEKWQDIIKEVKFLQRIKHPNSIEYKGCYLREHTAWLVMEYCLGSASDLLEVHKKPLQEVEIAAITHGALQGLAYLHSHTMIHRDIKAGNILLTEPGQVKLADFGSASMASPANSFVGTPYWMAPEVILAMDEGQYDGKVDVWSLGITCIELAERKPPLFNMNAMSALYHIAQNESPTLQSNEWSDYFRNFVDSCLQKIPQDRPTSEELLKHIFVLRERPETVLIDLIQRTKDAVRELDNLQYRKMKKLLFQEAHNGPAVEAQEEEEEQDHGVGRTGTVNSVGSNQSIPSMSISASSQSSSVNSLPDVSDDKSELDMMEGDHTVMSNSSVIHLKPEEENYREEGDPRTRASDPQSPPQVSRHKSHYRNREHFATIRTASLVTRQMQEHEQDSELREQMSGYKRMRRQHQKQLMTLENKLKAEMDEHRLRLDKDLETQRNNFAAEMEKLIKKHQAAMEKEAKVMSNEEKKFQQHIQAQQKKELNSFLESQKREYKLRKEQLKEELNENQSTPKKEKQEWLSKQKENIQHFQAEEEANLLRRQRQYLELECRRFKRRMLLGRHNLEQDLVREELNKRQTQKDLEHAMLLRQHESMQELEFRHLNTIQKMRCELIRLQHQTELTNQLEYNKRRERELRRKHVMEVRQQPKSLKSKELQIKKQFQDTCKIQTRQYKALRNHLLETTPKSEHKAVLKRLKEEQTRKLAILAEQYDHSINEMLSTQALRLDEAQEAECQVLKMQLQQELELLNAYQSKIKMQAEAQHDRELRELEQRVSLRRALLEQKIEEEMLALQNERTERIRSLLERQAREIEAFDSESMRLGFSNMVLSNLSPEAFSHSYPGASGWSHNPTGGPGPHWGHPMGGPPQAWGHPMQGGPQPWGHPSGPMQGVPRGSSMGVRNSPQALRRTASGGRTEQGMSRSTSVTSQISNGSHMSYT

[10] = biological target: T2, Serine/threonine-protein kinase TAO1 (Homo sapiens); conditions: at 10 µM
[11] = biological target: T3, Serine/threonine-protein kinase TAO2 (Homo sapiens) (UniProt Q9UL54); conditions: at 1 µM
T3 sequence (whole entry): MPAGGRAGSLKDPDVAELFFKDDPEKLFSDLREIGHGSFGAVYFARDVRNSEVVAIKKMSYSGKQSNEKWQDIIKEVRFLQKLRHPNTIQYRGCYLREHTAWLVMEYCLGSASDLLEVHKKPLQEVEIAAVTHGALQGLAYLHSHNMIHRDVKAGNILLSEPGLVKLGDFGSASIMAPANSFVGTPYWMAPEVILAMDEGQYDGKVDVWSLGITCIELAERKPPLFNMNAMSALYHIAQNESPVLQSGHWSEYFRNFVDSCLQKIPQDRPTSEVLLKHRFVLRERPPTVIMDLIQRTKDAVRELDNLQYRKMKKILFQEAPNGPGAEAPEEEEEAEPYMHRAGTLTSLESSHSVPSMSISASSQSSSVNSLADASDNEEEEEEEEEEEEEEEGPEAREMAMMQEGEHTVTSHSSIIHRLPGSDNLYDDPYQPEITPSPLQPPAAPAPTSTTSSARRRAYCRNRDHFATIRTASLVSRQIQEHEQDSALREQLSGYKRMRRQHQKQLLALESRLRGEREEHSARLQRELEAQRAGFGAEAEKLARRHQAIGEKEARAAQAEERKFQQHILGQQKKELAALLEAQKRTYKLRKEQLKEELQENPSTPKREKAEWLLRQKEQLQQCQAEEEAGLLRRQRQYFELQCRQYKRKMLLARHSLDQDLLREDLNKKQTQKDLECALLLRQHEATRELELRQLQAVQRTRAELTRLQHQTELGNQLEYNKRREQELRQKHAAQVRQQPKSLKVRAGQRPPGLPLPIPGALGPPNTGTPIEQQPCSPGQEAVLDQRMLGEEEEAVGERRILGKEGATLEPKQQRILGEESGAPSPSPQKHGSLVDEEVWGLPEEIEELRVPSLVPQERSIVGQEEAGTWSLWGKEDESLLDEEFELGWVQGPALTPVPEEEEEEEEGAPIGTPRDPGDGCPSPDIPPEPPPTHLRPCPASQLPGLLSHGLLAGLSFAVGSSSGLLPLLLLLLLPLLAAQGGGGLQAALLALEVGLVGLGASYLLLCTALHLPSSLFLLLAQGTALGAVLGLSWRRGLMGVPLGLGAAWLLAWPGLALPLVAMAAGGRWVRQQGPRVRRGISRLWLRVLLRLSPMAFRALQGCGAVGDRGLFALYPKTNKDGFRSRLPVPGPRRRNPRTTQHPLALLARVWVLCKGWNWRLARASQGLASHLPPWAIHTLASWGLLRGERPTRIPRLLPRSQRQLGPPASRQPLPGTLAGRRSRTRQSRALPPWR

[12] = biological target: T3, Serine/threonine-protein kinase TAO2 (Homo sapiens); conditions: at 10 µM
[13] = biological target: T4, Serine/threonine-protein kinase TAO3 (Homo sapiens) (UniProt Q9H2K8); conditions: at 1 µM
T4 sequence (whole entry): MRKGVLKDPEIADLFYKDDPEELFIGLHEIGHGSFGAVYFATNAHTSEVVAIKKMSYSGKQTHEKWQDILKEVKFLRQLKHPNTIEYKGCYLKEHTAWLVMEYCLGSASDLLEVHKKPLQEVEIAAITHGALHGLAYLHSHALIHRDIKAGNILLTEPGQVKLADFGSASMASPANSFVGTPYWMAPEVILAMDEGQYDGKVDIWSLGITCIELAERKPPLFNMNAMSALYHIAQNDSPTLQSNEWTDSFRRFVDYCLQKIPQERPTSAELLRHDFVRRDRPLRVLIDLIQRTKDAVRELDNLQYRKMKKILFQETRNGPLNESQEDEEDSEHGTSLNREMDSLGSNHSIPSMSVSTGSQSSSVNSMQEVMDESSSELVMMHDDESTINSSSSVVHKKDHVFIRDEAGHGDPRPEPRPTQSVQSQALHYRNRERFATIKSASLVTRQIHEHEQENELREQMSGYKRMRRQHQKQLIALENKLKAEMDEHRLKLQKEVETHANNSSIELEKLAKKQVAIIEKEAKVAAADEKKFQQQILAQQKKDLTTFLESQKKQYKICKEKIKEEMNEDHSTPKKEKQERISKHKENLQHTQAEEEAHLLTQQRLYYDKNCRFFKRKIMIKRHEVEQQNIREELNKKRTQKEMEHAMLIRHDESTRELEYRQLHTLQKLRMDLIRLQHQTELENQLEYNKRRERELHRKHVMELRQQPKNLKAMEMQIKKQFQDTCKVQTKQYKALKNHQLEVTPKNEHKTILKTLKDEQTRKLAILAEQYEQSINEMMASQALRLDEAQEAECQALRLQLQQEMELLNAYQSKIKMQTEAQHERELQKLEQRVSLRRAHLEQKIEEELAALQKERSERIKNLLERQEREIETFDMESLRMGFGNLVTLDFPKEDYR

[14] = biological target: T4, Serine/threonine-protein kinase TAO3 (Homo sapiens); conditions: at 10 µM
[15] = biological target: T5, Serine/threonine-protein kinase TBK1 (Homo sapiens) (UniProt Q9UHD2); conditions: at 1 µM
T5 sequence (whole entry): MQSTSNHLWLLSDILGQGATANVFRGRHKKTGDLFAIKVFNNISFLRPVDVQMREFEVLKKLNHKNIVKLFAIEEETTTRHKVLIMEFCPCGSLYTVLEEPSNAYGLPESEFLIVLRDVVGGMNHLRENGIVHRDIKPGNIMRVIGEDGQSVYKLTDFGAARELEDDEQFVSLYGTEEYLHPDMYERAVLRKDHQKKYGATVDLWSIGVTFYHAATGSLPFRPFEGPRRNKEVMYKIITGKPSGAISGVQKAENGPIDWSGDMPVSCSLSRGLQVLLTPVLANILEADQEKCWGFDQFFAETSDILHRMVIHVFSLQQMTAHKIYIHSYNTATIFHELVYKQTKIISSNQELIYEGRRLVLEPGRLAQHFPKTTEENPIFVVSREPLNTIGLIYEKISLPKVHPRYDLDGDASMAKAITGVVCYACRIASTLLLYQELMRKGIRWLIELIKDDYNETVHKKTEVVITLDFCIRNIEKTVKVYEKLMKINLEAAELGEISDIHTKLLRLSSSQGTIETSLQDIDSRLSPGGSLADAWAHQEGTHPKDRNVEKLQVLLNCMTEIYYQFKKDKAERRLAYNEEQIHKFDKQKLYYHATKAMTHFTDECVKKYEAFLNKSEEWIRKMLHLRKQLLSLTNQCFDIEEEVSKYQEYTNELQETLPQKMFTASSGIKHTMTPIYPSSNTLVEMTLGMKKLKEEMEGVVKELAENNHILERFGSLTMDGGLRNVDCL

[16] = biological target: T5, Serine/threonine-protein kinase TBK1 (Homo sapiens); conditions: at 10 µM
[17] = biological target: T6, TGF-beta receptor type-1 (Homo sapiens) (UniProt P36897); conditions: at 10 µM
T6 sequence (whole entry): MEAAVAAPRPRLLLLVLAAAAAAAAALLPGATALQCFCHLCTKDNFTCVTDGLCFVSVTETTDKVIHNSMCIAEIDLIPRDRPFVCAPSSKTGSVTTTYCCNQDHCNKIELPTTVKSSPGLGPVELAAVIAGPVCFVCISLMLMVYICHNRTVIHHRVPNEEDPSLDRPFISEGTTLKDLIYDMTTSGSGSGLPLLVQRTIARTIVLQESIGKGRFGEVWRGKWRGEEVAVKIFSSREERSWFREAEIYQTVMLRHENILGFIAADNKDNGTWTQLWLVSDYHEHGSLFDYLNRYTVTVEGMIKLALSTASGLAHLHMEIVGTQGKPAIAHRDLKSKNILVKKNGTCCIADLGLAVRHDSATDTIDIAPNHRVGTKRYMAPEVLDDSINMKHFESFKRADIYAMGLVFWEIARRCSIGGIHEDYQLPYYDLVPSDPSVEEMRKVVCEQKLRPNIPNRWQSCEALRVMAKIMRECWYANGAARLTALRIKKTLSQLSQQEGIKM

[18] = biological target: Insulin-like growth factor 1 receptor (Homo sapiens) (UniProt P08069); conditions: at 1 µM
Chain of Insulin-like growth factor 1 receptor (Homo sapiens) (P08069 31-736 limits assumed): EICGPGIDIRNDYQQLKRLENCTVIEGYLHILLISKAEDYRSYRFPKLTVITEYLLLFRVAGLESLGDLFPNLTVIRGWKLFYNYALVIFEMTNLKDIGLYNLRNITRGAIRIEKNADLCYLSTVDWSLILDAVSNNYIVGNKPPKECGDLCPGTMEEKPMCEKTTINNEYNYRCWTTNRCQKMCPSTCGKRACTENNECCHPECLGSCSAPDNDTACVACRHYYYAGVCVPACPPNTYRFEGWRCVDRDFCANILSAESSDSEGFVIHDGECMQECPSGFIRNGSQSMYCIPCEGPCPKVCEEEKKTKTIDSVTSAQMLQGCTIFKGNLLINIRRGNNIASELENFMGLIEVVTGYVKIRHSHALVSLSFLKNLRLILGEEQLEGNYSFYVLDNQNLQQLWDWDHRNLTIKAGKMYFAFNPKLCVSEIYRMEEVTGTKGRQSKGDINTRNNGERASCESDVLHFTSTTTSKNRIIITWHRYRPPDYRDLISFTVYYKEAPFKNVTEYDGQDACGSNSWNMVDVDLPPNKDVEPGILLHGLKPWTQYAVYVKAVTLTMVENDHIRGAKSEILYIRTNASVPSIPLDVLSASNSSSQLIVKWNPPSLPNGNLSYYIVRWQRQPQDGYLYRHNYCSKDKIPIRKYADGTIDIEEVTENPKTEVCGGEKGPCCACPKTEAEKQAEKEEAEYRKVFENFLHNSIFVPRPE
Chain of Insulin-like growth factor 1 receptor (Homo sapiens) (P08069 741-1367 limits assumed): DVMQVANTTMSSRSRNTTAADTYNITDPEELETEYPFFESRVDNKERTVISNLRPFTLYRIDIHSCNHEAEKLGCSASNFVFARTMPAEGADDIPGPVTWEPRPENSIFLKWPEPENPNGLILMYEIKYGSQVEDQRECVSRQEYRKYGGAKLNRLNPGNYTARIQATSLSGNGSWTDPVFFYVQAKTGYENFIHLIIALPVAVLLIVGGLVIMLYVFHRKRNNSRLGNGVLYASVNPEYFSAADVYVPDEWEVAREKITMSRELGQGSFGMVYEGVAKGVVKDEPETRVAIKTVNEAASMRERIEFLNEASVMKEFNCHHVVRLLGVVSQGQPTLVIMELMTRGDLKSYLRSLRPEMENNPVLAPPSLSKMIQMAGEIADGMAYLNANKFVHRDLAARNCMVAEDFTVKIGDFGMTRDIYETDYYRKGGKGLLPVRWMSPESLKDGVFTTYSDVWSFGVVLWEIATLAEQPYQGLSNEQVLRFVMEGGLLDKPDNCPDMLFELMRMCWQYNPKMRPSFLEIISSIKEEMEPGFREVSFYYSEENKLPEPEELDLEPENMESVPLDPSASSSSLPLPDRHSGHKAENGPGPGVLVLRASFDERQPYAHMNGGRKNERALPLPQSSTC

[19] = biological target: Insulin-like growth factor 1 receptor (Homo sapiens) (UniProt P08069); conditions: at 10 µM
[20] = biological target: T6, TGF-beta receptor type-1 (Homo sapiens); conditions: at 1 µM

Chain of Serine/threonine-protein kinase 33 (Homo sapiens) (Q9BYT3 whole entry, looked up): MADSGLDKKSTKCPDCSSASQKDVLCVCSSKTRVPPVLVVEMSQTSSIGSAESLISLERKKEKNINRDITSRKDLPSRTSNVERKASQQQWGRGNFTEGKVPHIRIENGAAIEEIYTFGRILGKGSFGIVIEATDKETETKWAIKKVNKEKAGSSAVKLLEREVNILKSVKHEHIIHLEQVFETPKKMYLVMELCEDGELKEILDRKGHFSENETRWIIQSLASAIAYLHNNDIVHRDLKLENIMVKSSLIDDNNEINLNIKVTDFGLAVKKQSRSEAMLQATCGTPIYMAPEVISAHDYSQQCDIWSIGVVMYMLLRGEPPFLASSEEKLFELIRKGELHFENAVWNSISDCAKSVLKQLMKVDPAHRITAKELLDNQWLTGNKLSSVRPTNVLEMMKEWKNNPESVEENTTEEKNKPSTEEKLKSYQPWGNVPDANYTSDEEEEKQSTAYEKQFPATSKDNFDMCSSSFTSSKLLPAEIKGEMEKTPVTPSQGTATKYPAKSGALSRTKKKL

SMILES	residual activity [1] [%]	residual activity [2] [%]	residual activity [3] [%]	residual activity [4] [%]	residual activity [5] [%]	residual activity [6] [%]	residual activity [7] [%]	residual activity [8] [%]	residual activity [9] [%]	residual activity [10] [%]	residual activity [11] [%]	residual activity [12] [%]	residual activity [13] [%]	residual activity [14] [%]	residual activity [15] [%]	residual activity [16] [%]	residual activity [17] [%]	residual activity [18] [%]	residual activity [19] [%]	residual activity [20] [%]
CCn1cnc2c(Nc3cccc(Cl)c3)nc(N[C@@H]3CCCC[C@@H]3N)nc21	87	42	92	54	99	57	89	65	68	15	81	33	82	43	68	45	79	71	44	
O=C1Nc2ccc3ncsc3c2/C1=C/c1c[nH]cn1	62	25	49	17	101	53	16	1	11	0	33	10	17	6	7	0	38	94	60	68
